A selection: hits, their analogues and other compounds. The true share with any hit is near 9.4%.
ELG1 repair inh: inhibitors of ELG1-dependent DNA repair in HEK293T cells | hit rate 2.3% among 330,000 | Potency, µM (doses to about 46.1 µM), without a hit: top-dose activity change, negative = inhibition, hits mostly inhibitors | AID 504467 | HEK293T ELG1-luciferase reporter, luminescence, 16 h; DNA damage induced by 5-fluorouridine; also: % is scaled to controls: 0 for no effect and ±100 for the full control effect; nearly all actives have a fitted effect of over 55% in size
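Overnight (16 hr) co-exposure of 2,000 cells/well to 5-fluorouridine and compound at 37 °C preceded detection. Luciferase was quantified via ONE-Glo luminescence; loss of signal denotes inhibition.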
SMN2 splice enh: increases expression of the SMN2 splice variant; hit rate 2.8% among 210,000; AID 1458; Potency, µM (doses to about 46.1 µM), for inactives: at the highest dose activity change, positive = activation, hits mostly activators; HEK293 SMN2-luciferase splicing reporter, luminescence, 30-36 h; also: % of control where 0% means no effect; nearly all actives have a fitted effect of over 55% in size
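HEK293 cells carry an SMN2 minigene-luciferase reporter in which exon 7 inclusion puts luciferase in frame. Cells were seeded at 2000 cells/well, attached for 10-12 hours, then exposed to compounds for 30-36 hours at 37C before ONE-Glo luminescence.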
Rab9 prom act: activators of Rab9 promoter. Potency, µM (titrated, usually from 9.22 µM), inactives show at the top dose activation, negative = inhibition, actives largely listed as activators. Huh7 Rab9 promoter-luciferase reporter, luminescence, 24 h. hit rate 2.8% among 320,000; also: % of control where 0% means no effect; nearly all actives have a fitted effect of over 60% in size
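Luminescence read-out: Huh7 cells stably expressing Rab9-luciferase, treated 24 h with compound at 37 °C, then lysed with luciferase reagent for 10 min at ambient before reading.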
ELG1 genotox: genotoxicity induction in ELG1-luciferase HEK293T cells; HEK293T ELG1-luciferase reporter, luminescence, 16 h; Potency, µM (doses to about 46 µM), for inactives: top-dose activity change, positive = activation, usual class: activators; hit rate 1.3% among 330,000; also: % of control where 0% means no effect; nearly all actives have a fitted effect of over 60% in size
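HEK293T cells expressing luciferase-tagged ELG1 were treated with compound or DMSO for 16 hr at 37°C. Luciferase activity was then read after 30 min with ONE-Glo at room temperature; rising signal flags genetic stress.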
NPC1 promoter act: activators of NPC1 promoter | Huh7 NPC1 promoter luciferase reporter, 24 h | Potency, µM (highest dose often 9.22 µM), for inactives: at the highest dose activation, most hits filed as activators | hit rate 2.4% among 320,000 | AID 485313; also: % of control where 0% means no effect; nearly all actives have a fitted effect of over 60% in size
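Luminescence read-out of NPC1 promoter-driven luciferase in stably transfected Huh7 cells; compounds delivered in DMSO and left 24 h at 37C, 5% CO2, qHTS titration format.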
FLuc counter: inhibits or activates purified firefly luciferase, miR-21 counter-screen; purified FLuc, Km substrates, luminescence inhibition; hit rate 6.9% among 360,000; Potency, µM (titrated, usually from 57.5 µM), for the others: at the top dose activity change, negative = inhibition, hits mostly inhibitors; P08659;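 also: plate controls were vehicle for no effect and reference inhibitor for full effect; nearly all actives have a fitted effect of over 55% in size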
Target sequence (P08659 whole entry, looked up): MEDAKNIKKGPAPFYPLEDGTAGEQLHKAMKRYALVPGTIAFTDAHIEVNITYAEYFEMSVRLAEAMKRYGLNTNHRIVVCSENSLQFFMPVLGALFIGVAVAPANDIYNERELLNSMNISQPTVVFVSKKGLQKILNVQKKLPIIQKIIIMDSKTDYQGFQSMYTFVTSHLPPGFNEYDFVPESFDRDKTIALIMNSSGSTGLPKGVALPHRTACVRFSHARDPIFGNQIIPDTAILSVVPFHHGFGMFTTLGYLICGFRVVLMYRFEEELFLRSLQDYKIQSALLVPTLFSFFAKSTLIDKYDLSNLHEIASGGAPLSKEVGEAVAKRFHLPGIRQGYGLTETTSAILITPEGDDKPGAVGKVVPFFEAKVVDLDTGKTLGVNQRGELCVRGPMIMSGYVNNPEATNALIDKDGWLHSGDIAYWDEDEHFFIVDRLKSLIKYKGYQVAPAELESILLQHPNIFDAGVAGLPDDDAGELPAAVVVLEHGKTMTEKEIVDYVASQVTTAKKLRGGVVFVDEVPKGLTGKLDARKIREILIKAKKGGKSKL
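Purified P. pyralis luciferase, 10 nM final, with Km-level 10 uM D-luciferin and 10 uM ATP in 50 mM Tris acetate pH 7.5, 10 mM Mg acetate, 0.01% Tween-20, 0.05% BSA; 6-point qHTS titration about 60 µM downward; luminescence read.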
An asterisk follows results filed as active; ? = inconclusive; . = no result shown; [ ] = another dose, or the depositor's remark. Calls follow the shape of the dose curve; as a rule, active = well fitted curve in the direction sought with a large enough effect; inconclusive = small, poorly fitted or top-dose-only effect, or another doubt; inactive = no such curve, though single readings can be large; an effect the other way counts as inactive or inconclusive. Potency is read from the fitted curve at half-maximal effect.

SMILES	ELG1 repair inh	SMN2 splice enh	Rab9 prom act	ELG1 genotox	NPC1 promoter act	FLuc counter
CCCCOc1ccc(C(=O)N2CCC(c3nc4ccccc4o3)CC2)cc1	.	.	.	.	.	-4%
COc1ccc(C2=Nc3ccc(OC(F)(F)F)cc3NC(c3cccnc3)=N2)cc1	.	-6%	.	.	.	-9%
O=C(NC1CCCCCCC1)c1ccc(F)cc1	?	.	1.4µM*	10µM*	1.4µM*	12µM*
Cc1ccc2cccc(S(=O)(=O)Nc3ccc4c(c3)OCO4)c2n1	1%	7.1µM*	-3%	5%	-2%	2%
O=C(CSc1nnc2ccccn12)Nc1ccc2c(c1)OCCO2	?	.	2.5µM*	?	?	?
CCOc1ccc(CC(=O)Nc2cccc(-c3nc4cccnc4s3)c2C)cc1	.	.	.	.	.	1%
Clc1c(-c2ccccc2)nc2ccccn12	?	.	2.5µM*	?	4µM*	12µM*
Cc1ccc(Cn2nnnc2CN2CCC(NC(=O)c3ccc(Br)cc3)CC2)cc1	21µM*	-72%	1%	-5%	3%	-17%
COc1ccccc1/C=C\C(=O)NCC(=O)N/N=C/c1ccc(O)cc1O	23µM*	.	-1%	?	-6%	?
CN(CCCNC(=O)Cn1ncc2c([nH]c3ccccc32)c1=O)Cc1ccccc1	.	.	.	.	.	0%
O=C(Nc1ccc(Cl)c(Cl)c1)c1ccc(Cl)c(Cl)c1	?	.	3.5µM*	12%	3.5µM*	12µM*
O=C(Nc1ccc(F)cc1F)C1CCCN(c2ncnc3c2nc2n3CCCCC2)C1 (stereo unspecified)	-24%	.	-2%	-6%	-3%	5%
COC(=O)c1ccc(Cl)c(NC(=O)NC23CC4CC(CC(C4)C2)C3)c1	21µM*	-19%	1%	-4%	3%	-11%
O=C(CSc1ncc(S(=O)(=O)c2ccccc2)c(=O)[nH]1)Nc1ccccc1Cl	-1%	.	-2%	-1%	-2%	3%
CC(C)=C1CCC(C)CC1=O (stereo unspecified)	.	5%	.	.	.	.
Cc1cnccc1CNC(=O)C1CCC(=O)N(Cc2ccc(Cl)cc2)C1 (stereo unspecified)	13%	.	1%	0%	0%	3%
C/C(=N/NC(=O)c1ccncc1)c1ccc(NC(=O)c2ccccc2)cc1	?	.	0%	2%	-4%	21µM*
COc1ccc2oc(=N)c(C(=O)Nc3ccccc3)cc2c1	?	13µM*	3.2µM*	?	?	0.95µM*
O=c1c(N2CCc3ccccc3C2)csc2ccc(Br)cc12	.	.	.	.	.	9.5µM*
COc1ccc(Cc2nc3ccc(C(=O)N4CCOCC4)cc3o2)cc1	?	.	4µM*	18µM*	3.2µM*	13µM*
CC1=C/C(=C(/c2cc(C)c(O)c(Br)c2)c2ccccc2S(=O)(=O)O)C=C(Br)C1=O	?	.	-3%[1.84 µM]	-11%	-9%	15µM*
CCOC(=O)c1csc(NC(=O)c2ccc3c(c2)OCCO3)n1	?	.	?	1%	?	3.8µM*
CSc1ccccc1NC(=S)NC1CCCCC1	1%	7%	-4%	-2%	1%	3%
CCCC(=O)Nc1nc(C)c(-c2csc(Nc3cc(OC)ccc3OC)n2)s1	5.2µM*	-33%	-4%	2%	-15%	?
Cc1cccc(OCCCOc2cccc3cccnc23)c1C	3%	-21%	5%	-1%	-3%	?
SMILES	ELG1 repair inh	SMN2 splice enh	Rab9 prom act	ELG1 genotox	NPC1 promoter act	FLuc counter
Cc1ccc(C(=O)N/N=C/c2cc(Br)ccc2O)cn1	?	.	-35%	11%	-29%	13µM*
COCCCNc1ncnc2sc3c(c12)CCC(C)C3 (stereo unspecified)	?	-22%	0%	-1%	-2%	?
CCN1C(C(=O)c2ccccc2)=C(OC(=O)COc2ccc(C)cc2)c2ccccc2S1(=O)=O	.	-20%	.	.	.	-16%
COC(=O)c1ccc(/C=C/C(=O)c2cccc(OC)c2)cc1	?	20%	?	?	?	9.5µM*
CCCN(CCC)CCCNC(=O)c1nn(C)c2c1CS(=O)(=O)c1ccccc1-2	.	.	.	.	.	-17%
CC(C)C12CC[C@@]3(CC[C@H]4[C@@](C)(CCC[C@]4(C)C(=O)O)[C@@H]3C1)[C@@H](CN)C2	.	-3%[9.22 µM]	.	.	.	.
CCCCCCCCCCCCCCCCn1cc[n+](C)c1	7.3µM*	-94%	-42%	-11%	-36%	5%
CCOC(=O)c1cccc(NC(=O)c2ccc3c(Cl)c4c(nc3c2)CCC4)c1	.	8%	.	.	.	0.3µM*
CCC(C)NC(=O)Cc1c(C)c2cc3c(cc2oc1=O)OC(C)(C)CC3 (stereo unspecified)	?	.	4µM*	9%	?	?
O=C(Nc1cccc(S(=O)(=O)c2cccc(NC(=O)c3ccco3)c2)c1)c1ccco1	23µM*	.	-21%	-12%	-19%	0%
O=C(NC1CC1)c1sc2cc(Cl)ccc2c1Cl	?	.	?	?	?	6.7µM*
Cc1ccc(NC(=O)C(=Cc2ccc(C(=O)O)cc2)C(=O)Nc2ccc(C)cc2C)c(C)c1	16µM*	.	-39%	-25%	-28%	?
CC(C)OC(=O)c1ccc(NC(=O)c2ccccc2)cc1	?	13µM*	?	17%	4µM*	15µM*
CCCn1nnc(NC(=O)c2cccc(Cl)c2)n1	?	?	22%	6%	28%	-17%
C=CCC[C@H](Cc1ccc(F)cc1)C(=O)OC[C@H](Cc1c[nH]c2ccccc12)NC(=O)[C@@H](CC=C)CC(=O)N(CCO)Cc1ccccc1	23µM*	.	.	-10%	.	.
CCn1cc(C(=O)N(C)c2cc(C)ccc2C)c2cc(OC)c(OC)cc2c1=O	.	-16%	.	.	.	2%
CC1=C(C(=O)OCC2CCCCC2)C(c2ccc(Cl)cc2)CC(=O)N1 (stereo unspecified)	.	-15%	.	.	.	-16%
C=CCSC1=N/C(=C\c2ccsc2)C(=O)S1	-3%	3%	-5%	-1%	-1%	?
CC(C)c1ccc(Nc2ncccc2C(=O)O)cc1	?	16µM*	0.4µM*	?	0.63µM*	2.7µM*
O=C(COc1ccc([N+](=O)[O-])cc1)N1CCC(c2nc3ccccc3s2)CC1	.	.	.	.	.	-19%
CCOc1ccc(OCC)c(S(=O)(=O)NCCOC23CC4CC(CC(C4)C2)C3)c1	?	-51%	-12%	-3%	-4%	-2%
O=C(Nc1ccc(N2CCOCC2)c(Cl)c1)c1ccc(Br)o1	?	4.5µM*	3.2µM*	?	1.4µM*	8.5µM*
O=c1c([N+](=O)[O-])c(N2CCOCC2)c2ccccc2n1Cc1ccccc1	-5%	.	-7%	-5%	-5%	-3%

Screens: PubChem BioAssay, National Center for Advancing Translational Sciences (NCATS)
